VLA-4 inh – inhibition in human VLA-4 binding assay, primary screen, VLA-4 allosteric modulator project, MLPCN library, flow cytometry, VLA-4 expressing cells; ligand binding flow cytometry; inhibition, % (about 7 µM as worked out from the volumes in the protocol); actives 0.2% (n = 330,000); Integrin alpha-4 (Homo sapiens), P13612; in the data active = inhibition above about 50%
GRK2 inh – compounds blocking aptamer binding on GRK2 – biochemical, human GRK2, bead flow cytometry, HTS, primary screen. actives 0.59% (n = 330,000). FAM-aptamer displacement from GRK2. Beta-adrenergic receptor kinase 1 (Homo sapiens), P25098. inhibition of aptamer binding, % at 10 µM;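 active = inhibition of aptamer binding above 40%, roughly 3 SD of noise, on plates passing a quality check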;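 also: median bead fluorescence of bound FAM aptamer so fluorescent compounds give negative values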
Target sequence (P25098 whole entry, looked up): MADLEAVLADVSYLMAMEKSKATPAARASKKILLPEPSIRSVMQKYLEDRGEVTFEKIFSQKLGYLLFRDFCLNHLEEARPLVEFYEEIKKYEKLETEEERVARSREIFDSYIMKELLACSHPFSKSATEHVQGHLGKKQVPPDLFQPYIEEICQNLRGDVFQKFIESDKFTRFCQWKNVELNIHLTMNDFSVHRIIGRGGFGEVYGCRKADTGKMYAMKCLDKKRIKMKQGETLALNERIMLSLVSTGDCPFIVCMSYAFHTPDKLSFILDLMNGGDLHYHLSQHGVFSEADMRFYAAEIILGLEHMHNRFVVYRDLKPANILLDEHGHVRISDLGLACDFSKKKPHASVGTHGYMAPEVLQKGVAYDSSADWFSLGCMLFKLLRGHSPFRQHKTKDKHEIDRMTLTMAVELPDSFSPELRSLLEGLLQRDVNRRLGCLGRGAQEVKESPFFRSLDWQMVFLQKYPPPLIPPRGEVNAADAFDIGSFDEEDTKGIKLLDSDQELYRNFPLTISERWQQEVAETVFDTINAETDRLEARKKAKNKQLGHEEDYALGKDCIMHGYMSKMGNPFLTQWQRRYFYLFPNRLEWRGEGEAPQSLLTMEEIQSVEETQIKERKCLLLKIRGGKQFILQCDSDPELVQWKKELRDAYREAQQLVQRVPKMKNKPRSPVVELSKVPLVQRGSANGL
APOBEC3A inh – APOBEC3A ssDNA deaminase inhibitors, primary screen, selectivity assay for APOBEC3G inhibitor project, biochemical, FAM/TAMRA oligo cleavage fluorescence | DNA dC->dU-editing enzyme APOBEC-3A (Homo sapiens), P31941 | recombinant A3A, FAM/TAMRA ssDNA deamination fluorescence | inhibition, % at 20 µM | actives 0.41% (n = 330,000) | AID 493011, 2011;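 active = at least 40% inhibition at 20 µM here, with at most 30% in a related deaminase screen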;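 also: plate controls were A3A with DMSO for no effect and wells lacking A3A enzyme for full effect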
APOBEC3G inh – APOBEC3G DNA deaminase inhibitors, primary screen, biochemical, fluorescence, single-stranded DNA substrate, uHTS; AID 493012, 2011; inhibition, % at 20 µM; DNA dC->dU-editing enzyme APOBEC-3G (Homo sapiens), Q9HC16; recombinant A3G, ssDNA deamination FAM/TAMRA fluorescence; actives 0.28% (n = 330,000);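 active = inhibition of at least 40% at 20 µM, with no more than 30% in the related APOBEC3A deaminase screen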;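 also: plate controls were DMSO wells with A3G for no effect and wells lacking A3G enzyme for full effect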
GRK2 CP1 – GRK2 aptamer-displacing inhibitors, retest, confirmation, biochemical, cherry pick 1, bead flow cytometry | shares compounds with GRK2 inh | bead-bound GRK2, FAM-aptamer displacement | actives 4% (n = 2,000) | aptamer displacement, % at 10 µM;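 active = aptamer displacement above 40%, near three times the noise of non-fluorescent compounds, on plates passing quality checks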;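 also: negative values mostly reflect intrinsic compound fluorescence rather than true enhancement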
Aptamer quench SP – counter-screen for GRK2 aptamer inhibitors: fluorescent aptamer quenchers; AID 504580; Carboxyfluorescein RNA aptamer on beads, flow cytometry quenching; stronger effect = lower value; fluorescence response (% of DMSO), % at 10 µM; shares compounds with GRK2 inh; 2,000 tested, under 10 active;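 active = compounds that quench the bead-bound fluorescent RNA probe, cutting fluorescence to under half of the solvent control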;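 also: counterscreen run without GRK2 so only probe quenching by compound is measured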
GRK2 CP2 – GRK2 aptamer-displacing inhibitors, hit retest, confirmation, biochemical, cherry pick 2, bead flow cytometry. shares compounds with GRK2 inh. inhibition of aptamer binding, % at 10 µM. 360 tested, under 10 active. AID 504782, 2011. bead-bound GRK2, FAM-aptamer displacement;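 active = inhibition of aptamer binding above 40%, about triple the noise seen with nonglowing compounds, on plates passing quality control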;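 also: negative values mostly come from compounds that fluoresce themselves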
FAM quench SP – quenches fluorescent RNA aptamer, GRK2 hit artifact; shares compounds with GRK2 inh; carboxyfluorescein RNA aptamer beads, flow cytometry quenching; stronger effect = lower value; fluorescence response vs DMSO, % at 10 µM; 360 tested, under 10 active; AID 588494;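 active = response vs DMSO under 50%, meaning signal dropped by over half, treated as fluorescence quencher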;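 also: labelled aptamer on streptavidin beads without GRK2 as a quench counter-screen; 100% = bead fluorescence of DMSO wells and lower means quenching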
The depositor's hits bear a star; nt = not tested or not shown. Only some compounds are listed: those with a hit (about 1.4% of all), similar ones and a draw of the others.

SMILES | VLA-4 inh | GRK2 inh | APOBEC3A inh | APOBEC3G inh | GRK2 CP1 | Aptamer quench SP | others
NCCCC[C@@H]1NC(=O)c2cc([N+](=O)[O-])cc(I)c2SC[C@@H](C(N)=O)NC(=O)[C@H](Cc2ccc(O)cc2)NC1=O | -7 | 69* | 8 | 2 | -39 | 104
O=C(O)c1ccc(/C=N/Nc2nc3ccccc3[nH]2)cc1 | 1 | 95* | -8 | -8 | -14 | 149
COC(=O)C(=C/C(C)=C/c1cccs1)C(=O)OC | -6 | 0 | -5 | -8 | nt | nt
COc1ccc(N(C)C(=O)CCS(=O)(=O)c2cccc3nonc23)c(OC)c1 | 9 | 0 | -4 | -6 | nt | nt | GRK2 CP2=-21;FAM quench SP=101
O=C(CS(=O)CC(=O)N(c1ccccc1)C(C(=O)NC1CCCC1)c1cccs1)Nc1ccc(F)cc1 (stereo not drawn) | 1 | 3 | -2 | -4 | nt | nt
C=CCOc1ccc(C(=O)CC)cc1OC | 10 | 93* | -4 | -8 | 4 | 100
Cc1cccc(N2CCN(C(=O)c3ccncc3)CC2)c1C | 6 | 1 | -1 | -4 | nt | nt
CC(=O)Nc1ccc(S(=O)(=O)Nc2nc3cc4c(cc3nc2Cl)OCCO4)cc1 | 8 | 0 | -1 | -6 | nt | nt
O=C(COC(=O)/C=C/c1ccco1)Nc1ncc(Cl)cc1Cl | -8 | 60* | 37 | 3 | 10 | 100
CC1CCCN(S(=O)(=O)c2ccc(NC(=O)C3CC(=O)N(c4ccccc4)C3)cc2)C1 (stereo not drawn) | 6 | 100* | -3 | -4 | 3 | 102
CSc1ccccc1C(=O)NCCCn1ccnc1 | 4 | 100* | -8 | -6 | 2 | 94
COc1ccccc1N1CCN(/N=C(\C)c2ccccc2O)CC1 | 2 | 55* | -8 | 4 | -1 | 100
COc1ccc(C2=NO[C@@H]3C(=O)N(c4cccc(C)c4C)C(=O)[C@H]23)cc1OC | 19 | 0 | 1 | 1 | nt | nt | GRK2 CP2=10;FAM quench SP=100
CCOc1ccc(Cn2ccnc2CCl)cc1[N+](=O)[O-] | 4 | 0 | -1 | -1 | nt | nt
C/C(=N\OCc1ccc(C#N)cc1)c1ccc(S(=O)(=O)N(C)C)cc1 | 3 | 47* | -3 | -5 | 1 | 96
NC(=O)COC(=O)CCCSc1nc2ccccc2s1 | 2 | 51* | 2 | -15 | 1 | 97
Cc1cccc(Cl)c1NNC(=O)Nc1c([N+](=O)[O-])c(C)nn1C | -8 | 44* | 3 | 2 | 0 | 100
COc1ccc(C(=O)Nc2ccc(NC(=O)CSc3nnc(-c4ccncc4)n3C)cc2)cc1 | 1 | 0 | 1 | -5 | nt | nt
COC(=O)c1ccsc1NC(=O)CN1CCN(Cc2ccc3c(c2)OCO3)CC1 | 5 | 0 | -2 | -5 | nt | nt
CC(C(=O)NCC(=O)Nc1ccc(F)c(F)c1F)N1CCN(Cc2ccc(C#N)cc2)CC1 (stereo not drawn) | 7 | 4 | -3 | -10 | nt | nt
CC1CCCC(C)N1C(=O)c1cccc2c1-c1ccccc1/C2=N/O (stereo not drawn) | 19 | 0 | -2 | -6 | nt | nt
COc1ccc(Cc2nnc(SCC(=O)Nc3ccccc3C)n(N)c2=O)cc1 | -8 | 100* | -4 | -6 | -4 | 96
c1ccc(Cc2noc(CN3CCCC(CN4CCOCC4)C3)n2)cc1 (stereo not drawn) | -9 | 0 | 3 | -8 | nt | nt
COc1ccc(C(=O)C(/C=N/O)=N/Nc2ccc(F)cc2)cc1 | -10 | 0 | -3 | -8 | nt | nt

Assay outcomes (PubChem BioAssay)
